About 79,000 compounds went through this panel and 15% of them were active in at least one assay; those are over-represented in the sample as a whole. Cut-off read from the data, not from the text of the source: active = growth inhibition above about 70%; inactive = the rest.
Columns and labels:
[1] = NCI Yeast Anticancer Drug Screen. Data for the rad50 strain (AID 155);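 note: 0% = growth of vehicle-only cultures of the same strain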; details: S. cerevisiae rad50 strain growth inhibition; at 50.0 µM; stronger effect = higher value
Procedure, shortened: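 Yeast carrying a defined DNA repair defect were exposed to test compounds, and growth was compared with vehicle-treated controls to give percent inhibition.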

[2] = NCI Yeast Anticancer Drug Screen. Data for the mec2-1 strain (AID 157); details: S. cerevisiae mec2-1 strain, at 50.0 µM, stronger effect = higher value
Procedure, shortened: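 Strain: mec2-1 (DNA repair/cell cycle alteration). Compound exposure, then growth measured; inhibition expressed relative to vehicle.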

[3] = NCI Yeast Anticancer Drug Screen. Data for the sgs1 mgt1 strain (AID 161);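 note: 0% = growth of cultures given vehicle only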; details: S. cerevisiae sgs1 mgt1 strain, at 50.0 µM, stronger effect = higher value
Procedure, shortened: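 Read-out: growth inhibition vs vehicle controls. Cells: mutant yeast strain deficient in DNA damage repair.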

[4] = NCI Yeast Anticancer Drug Screen. Data for the cln2 rad14 strain (AID 165);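 note: 0% = growth equal to vehicle treated cultures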; details: S. cerevisiae cln2 rad14 strain, at 50.0 µM, stronger effect = higher value
Procedure, shortened: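 Compounds are applied to the cln2 rad14 yeast strain, and growth is then compared with that of vehicle-treated cultures to give inhibition.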

[5] = NCI Yeast Anticancer Drug Screen. Data for the bub3 strain (AID 167); details: S. cerevisiae bub3 mutant strain, at 50.0 µM, stronger effect = higher value
Procedure, shortened: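 Compounds were applied to a genetically altered yeast strain carrying a cell-cycle control defect. Growth inhibition was scored against vehicle-treated controls.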

[6] = NCI Yeast Anticancer Drug Screen. Data for the mlh1 rad18 strain (AID 175); details: S. cerevisiae mlh1 rad18 strain growth inhibition; at 50.0 µM; stronger effect = higher value
Procedure, shortened: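 Read-out is yeast growth inhibition, calculated against vehicle-only controls. The compound was applied to a strain engineered with DNA damage repair alterations.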

Measured: growth inhibition

COc1cccc2cc(-n3nnc4ccccc43)c(=O)oc12
inactive: [1] -8.6% | [2] 18.1% | [3] 4.6% | [4] 7.6% | [5] 25.8% | [6] 9.85%

OCCSCc1ccccc1
inactive: [1] 29.6% | [2] 0.3% | [3] -6.1% | [4] 7.2% | [5] -13.7% | [6] -1.3%

O=S(=O)(Nc1ccccc1C(O)c1ccccc1)c1ccccc1 (configuration not stated)
inactive: [1] 35.5% | [2] 0.8% | [3] 12.3% | [4] -27% | [5] 13.5% | [6] 34.4%

CC(C)(c1cccs1)c1cscc1C(=O)O
inactive: [1] -0.85% | [2] -6.8% | [3] -13.3% | [4] -28.8% | [5] -9.35% | [6] 16.7%

COc1ccc(O)c(/C=N/NC(N)=S)c1
inactive: [1] 23.8% | [2] -24.8% | [3] -4.45% | [4] -115% | [5] -24.8% | [6] -11.4%

N#CCCN(CCC#N)c1ccc(C(=O)NN)cc1
inactive: [1] -18.1% | [2] -15.9% | [3] -3.2% | [4] 25.2% | [5] -8.8% | [6] -5.3%

CC12C(=O)OC(=O)C1C1C=CC2C1 (configuration not stated)
inactive: [1] 20.2% | [2] 6.15% | [3] -18.2% | [4] -64.5% | [5] -0.35% | [6] 5.05%

CCCOC(=O)CCCCCC1CCCCC1
inactive: [1] 15.2% | [2] 6.1% | [3] -5.8% | [4] -33.1% | [5] -8.1% | [6] 8%

CC(=O)OCC1OCOC2C(COC(C)=O)OCOC12 (configuration not stated)
inactive: [1] 3.55% | [2] 2.6% | [3] -8.15% | [4] -24.4% | [5] 3.85% | [6] -8.5%

CN(C)c1ncnc2c1cnn2C1OC(CO)C(O)C1O (configuration not stated)
inactive: [1] 5.85% | [2] 14.2% | [3] 17.3% | [4] 15.2% | [5] 19.6% | [6] 30.7%

N#[N+]c1ccc2c(c1)C(=O)c1ccccc1-2
inactive: [1] 3.2% | [2] 0.05% | [3] -0.6% | [4] -46.2% | [5] 8.6% | [6] -6.65%

CCCCNC(=O)CC
inactive: [1] 3.1% | [2] -11.2% | [3] 3% | [4] 4.85% | [5] 14.9% | [6] -1.95%

O=[N+]([O-])c1ccc(Nc2ccccc2)nc1
inactive: [1] -22.7% | [2] -35.5% | [3] 7.35% | [4] 2.7% | [5] -5.5% | [6] -5.05%

CCC(O)(CC)Cc1ccc(Cl)cc1
inactive: [1] -1% | [2] -9.55% | [3] -0.4% | [4] -12.2% | [5] -12.4% | [6] -6.65%

O=C(O)Cn1c[n+](NC(=O)Cc2ccccc2)cn1
inactive: [1] -19.6% | [2] -25.4% | [3] -25% | [4] -41.8% | [5] -34.5% | [6] -10.8%

CCC12C[N+]3([O-])CCc4c([nH]c5ccccc45)C(C(=O)OC)(c4cc5c(cc4OC)N(C)C4C(O)(C(=O)OC)C(OC(C)=O)C6(CC)C=CCN7CCC54C76)CC(C3)C1O2 (configuration not stated)
inactive: [1] -8.15% | [2] -24.1% | [3] -14% | [4] -9.8% | [5] -2.2% | [6] -31.7%

C=C(C#N)C1OCC2OC(C)(C)OC21 (configuration not stated)
inactive: [1] 3.7% | [2] -4% | [3] -0.35% | [4] 12.3% | [5] -4.8% | [6] -25.9%

OCc1ccncc1
inactive: [1] -5.85% | [2] -13.2% | [3] -9.65% | [4] -47.4% | [5] 10.4% | [6] -2.05%

C[N+](C)(C)CC(=O)N/N=C(\Cc1nc2ccc([N+](=O)[O-])cc2[nH]c1=O)C(=O)Nc1nc2ccc([N+](=O)[O-])cc2s1
inactive: [1] 47.2% | [2] 29.9% | [3] 24.6% | [4] -6.05% | [5] 53.2% | [6] 16.9%

C/C=C/C=C/C=N\O
inactive: [1] 16.6% | [2] 3.1% | [3] -6.65% | [4] -2.8% | [5] -1.45% | [6] 6.8%

C[n+]1ccc(NN)cc1
inactive: [1] -3.5% | [2] -15.8% | [3] 20.3% | [4] 12.6% | [5] 17.6% | [6] 4.4%

O=C(CSSCC(=O)Nc1ccc(Br)cc1)Nc1ccc(Br)cc1
inactive: [1] 28.8% | [2] 2.45% | [3] -11.5% | [4] 18.6% | [5] -6.4% | [6] 26.4%

Oc1ccc2ccc(O)cc2c1
inactive: [1] 21.4% | [2] 21.6% | [3] 10.4% | [4] 12.2% | [5] 11.8% | [6] 5.4%

Cn1cnc2ncnc(NCc3ccc(Cl)c(Cl)c3)c21
inactive: [1] -1.45% | [2] 18.9% | [3] -7.35% | [4] -21.2% | [5] 4.6% | [6] -25.1%

Nc1nc(N)c2cc(CNc3ccc(C(=O)NC(C(=O)O)C(=O)O)cc3)ccc2n1
inactive: [1] -39.1% | [2] 8.1% | [3] -3.15% | [4] -16.6% | [5] -14.2% | [6] -15.6%

Oc1cc2ccc3c(c2cc1O)CCc1cn[nH]c1-3
inactive: [1] 7.1% | [2] 9.25% | [3] 17.5% | [4] -0.55% | [5] 15.8% | [6] 15.5%

O=[N+]([O-])c1ccc(N=NN2CCOCC2)cc1
inactive: [1] -0.55% | [2] 3.5% | [3] -1.4% | [4] -1% | [5] -10.7% | [6] 6.55%

Cc1cc(C)nc(NC(=O)COc2ccc(Cl)cc2)c1
inactive: [1] -15.7% | [2] 5.95% | [3] -20.8% | [4] -39.7% | [5] -37.5% | [6] -14.8%

CC(=O)Oc1c(C)n(C(C)=O)c2cc(Cl)ccc12
inactive: [1] 1.35% | [2] -5.55% | [3] 15.3% | [4] -45% | [5] 6.15% | [6] -8.3%

COc1ccc(/C=N/SC(c2ccccc2)(c2ccccc2)c2ccccc2)cc1
inactive: [1] 28.6% | [2] 6% | [3] 13.2% | [4] 13.4% | [5] 0.2% | [6] -4.4%

C=CCC1(C(C)C(O)c2cc(OC)c(OC)c(OC)c2)CC(O)C=CC12OCCO2 (configuration not stated)
inactive: [1] 13.9% | [2] -17.3% | [3] 1.5% | [4] 14.9% | [5] 16.2% | [6] 24.6%

CSCC[C@H](NC(C)=O)B1OCCO1
inactive: [1] 9.85% | [2] 21.4% | [3] 2.95% | [4] 6.05% | [5] -4.6% | [6] 19.5%

O=C(O)Cc1ccc(-c2ccccc2)[nH]1
inactive: [1] 3.35% | [2] -14.7% | [3] 3.25% | [4] -25.8% | [5] -17.1% | [6] -12%

Cn1c2ccccc2c(=O)c2cc(NC(=O)CCCCCCCC(=O)Nc3ccc4c(c3)c(=O)c3ccccc3n4C)ccc21
inactive: [1] -10.7% | [2] -12.8% | [3] -10.7% | [4] -12.6% | [5] -27.2% | [6] -1.45%

Cc1ccc(S(=O)(=O)NC(=O)c2ncn(C3OC(CO)C(O)C3O)c2N)cc1 (configuration not stated)
inactive: [1] -5.15% | [2] 10.8% | [3] 12.7% | [4] 15.1% | [5] 1.5% | [6] 1.55%

O=C(/C=C\c1ccccc1)OCc1ccccc1CN1CCCCC1
inactive: [1] 15.7% | [2] 11.7% | [3] 17.2% | [4] 14.6% | [5] 10.4% | [6] 12.8%

O=C1NC(C(=O)O)CC1O (configuration not stated)
inactive: [1] 4.1% | [2] 23.9% | [3] 5.05% | [4] 14.2% | [5] 17.9% | [6] 17.6%

Nc1nc2c(-c3ccc([N+](=O)[O-])cc3)nnn2c2ccccc12
inactive: [1] 12.7% | [2] 5.5% | [3] 37% | [4] 9.7% | [5] 22.2% | [6] 25.3%

CN(C)C=Nc1cc2c(cc1Br)-c1ccccc1C2=O
inactive: [1] 3.05% | [2] 10.3% | [3] 4.4% | [4] -0.45% | [5] 2% | [6] -15.7%

CC1C(=O)CCC2CCCCC21 (configuration not stated)
inactive: [1] 18.1% | [2] -17.4% | [3] 8.05% | [4] 7.95% | [5] 12.2% | [6] 17.2%

O=C(O)c1cc(=O)[nH]c(SCc2ccccc2)n1
inactive: [1] -9.7% | [2] -20.1% | [3] -28.5% | [4] -30.2% | [5] -20.8% | [6] -5.35%

Cc1cc(O)c(C)c(C)c1C
inactive: [1] -1.05% | [2] -6.55% | [3] 4.5% | [4] 2.1% | [5] -9.85% | [6] 12.1%

Reference: PubChem BioAssay (NCI)
